The supplement of paper PMC4466140

Assays:
Experiment in all cases: SPOT peptide array binding signal intensity (averaged, normalized) (arbitrary units (background-subtracted, floor 0; scale differs between SH3 domains)); higher = stronger binding of the SH3 domain to the peptide
AgAbp1 = target: AgAbp1
In short: (§1)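 The binding signal is the normalized, background-subtracted spot intensity averaged over replicates; its arbitrary units differ between domains. It was obtained by incubating 10 μg/ml GST-fused SH3 domains from four yeast species overnight at 4°C in TBS-based blocking buffer on cellulose membranes with synthetic 15-mer peptides, cysteines replaced by serines, then detecting with anti-GST antibody, HRP anti-mouse secondary and luminol.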

AgBbc1 = target: AgBbc1
In short: as §1

AgBem1-D1 = target: AgBem1-D1
In short: as §1

AgBzz1-D1 = target: AgBzz1-D1
In short: as §1

AgBzz1-D2 = target: AgBzz1-D2
In short: as §1

AgCyk3 = target: AgCyk3
In short: as §1

AgFus1 = target: AgFus1
In short: as §1

AgHof1 = target: AgHof1
In short: as §1

AgHse1 = target: AgHse1
In short: as §1

AgLsb1 = target: AgLsb1
In short: as §1

AgLsb4 = target: AgLsb4
In short: as §1

AgMyo5 = target: AgMyo5
In short: as §1

AgNbp2 = target: AgNbp2
In short: as §1

AgRvs167 = target: AgRvs167
In short: as §1

AgSho1 = target: AgSho1
In short: as §1

AgSla1-D1-D2 = target: AgSla1-D1-D2
In short: as §1

AgSla1-D3 = target: AgSla1-D3
In short: as §1

CaAbp1-D1 = target: CaAbp1-D1
In short: as §1

CaAbp1-D2 = target: CaAbp1-D2
In short: as §1

CaBbc1 = target: CaBbc1
In short: as §1

CaBem1-D1 = target: CaBem1-D1
In short: as §1

CaBzz1-D1 = target: CaBzz1-D1
In short: as §1

CaBzz1-D2 = target: CaBzz1-D2
In short: as §1

CaCyk3 = target: CaCyk3
In short: as §1

CaFus1 = target: CaFus1
In short: as §1

CaHof1 = target: CaHof1
In short: as §1

CaHse1 = target: CaHse1
In short: as §1

CaLsb1 = target: CaLsb1
In short: as §1

CaLsb4 = target: CaLsb4
In short: as §1

CaMyo5 = target: CaMyo5
In short: as §1

CaNbp2 = target: CaNbp2
In short: as §1

CaRvs167 = target: CaRvs167
In short: as §1

CaRvs167-3 = target: CaRvs167-3
In short: as §1

CaSho1 = target: CaSho1
In short: as §1

CaSla1-D1-D2 = target: CaSla1-D1-D2
In short: as §1

CaSla1-D3 = target: CaSla1-D3
In short: as §1

ScAbp1 = target: ScAbp1
In short: as §1

ScBbc1 = target: ScBbc1
In short: as §1

ScBem1-D1 = target: ScBem1-D1
In short: as §1

ScBzz1-D1 = target: ScBzz1-D1
In short: as §1

ScBzz1-D2 = target: ScBzz1-D2
In short: as §1

ScCyk3 = target: ScCyk3
In short: as §1

ScFus1 = target: ScFus1
In short: as §1

ScHof1 = target: ScHof1
In short: as §1

ScHse1 = target: ScHse1
In short: as §1

ScLsb1 = target: ScLsb1
In short: as §1

ScLsb2 = target: ScLsb2
In short: as §1

ScLsb3 = target: ScLsb3
In short: as §1

ScLsb4 = target: ScLsb4
In short: as §1

ScMyo3 = target: ScMyo3
In short: as §1

ScMyo5 = target: ScMyo5
In short: as §1

ScNbp2 = target: ScNbp2
In short: as §1

ScPex13 = target: ScPex13
In short: as §1

ScRvs167 = target: ScRvs167
In short: as §1

ScSho1 = target: ScSho1
In short: as §1

ScSla1-D1-D2 = target: ScSla1-D1-D2
In short: as §1

ScSla1-D3 = target: ScSla1-D3
In short: as §1

SpAbp1-D1 = target: SpAbp1-D1
In short: as §1

SpBbc1 = target: SpBbc1
In short: as §1

SpBzz1-D1 = target: SpBzz1-D1
In short: as §1

SpBzz1-D2 = target: SpBzz1-D2
In short: as §1

SpCyk3 = target: SpCyk3
In short: as §1

SpHof1 = target: SpHof1
In short: as §1

SpHof1-2 = target: SpHof1-2
In short: as §1

SpHof1-3 = target: SpHof1-3
In short: as §1

SpHse1 = target: SpHse1
In short: as §1

SpLsb1 = target: SpLsb1
In short: as §1

SpLsb4 = target: SpLsb4
In short: as §1

SpMyo1 = target: SpMyo1
In short: as §1

SpNbp2 = target: SpNbp2
In short: as §1

SpPex13 = target: SpPex13
In short: as §1

SpRvs167 = target: SpRvs167
In short: as §1

SpSla1-D1-D2 = target: SpSla1-D1-D2
In short: as §1

SpSla1-D3 = target: SpSla1-D3
In short: as §1

With IKKRNKIRLPSGSPE the “SPOT peptide array binding signal intensity” value (AgAbp1) was 286, the “SPOT peptide array binding signal intensity” value (AgBbc1) was 23.8 and the “SPOT peptide array binding signal intensity” value (AgBem1-D1) was 55. The “SPOT peptide array binding signal intensity” value (AgBzz1-D1) was 22, the “SPOT peptide array binding signal intensity” value (AgBzz1-D2) was 34.5 and the “SPOT peptide array binding signal intensity” value (AgCyk3) was 7. The “SPOT peptide array binding signal intensity” value (AgFus1) was 279, the “SPOT peptide array binding signal intensity” value (AgHof1) was 52.5 and the “SPOT peptide array binding signal intensity” value (AgHse1) was 766. For the same binder, the “SPOT peptide array binding signal intensity” value (AgLsb1) was 7, the “SPOT peptide array binding signal intensity” value (AgLsb4) was 97 and the “SPOT peptide array binding signal intensity” value (AgMyo5) was 1.75. For the same binder, the “SPOT peptide array binding signal intensity” value (AgNbp2) was 202, the “SPOT peptide array binding signal intensity” value (AgRvs167) was 5.67 and the “SPOT peptide array binding signal intensity” value (AgSho1) was 36. The “SPOT peptide array binding signal intensity” value (AgSla1-D1-D2) was 89, the “SPOT peptide array binding signal intensity” value (AgSla1-D3) was 7 and the “SPOT peptide array binding signal intensity” value (CaAbp1-D1) was 1510. The “SPOT peptide array binding signal intensity” value (CaAbp1-D2) was 858, the “SPOT peptide array binding signal intensity” value (CaBbc1) was 94.2 and the “SPOT peptide array binding signal intensity” value (CaBem1-D1) was 16. The “SPOT peptide array binding signal intensity” value (CaBzz1-D1) was 104, the “SPOT peptide array binding signal intensity” value (CaBzz1-D2) was 132 and the “SPOT peptide array binding signal intensity” value (CaCyk3) was 17. For the same binder, the “SPOT peptide array binding signal intensity” value (CaFus1) was 615, the “SPOT peptide array binding signal intensity” value (CaHof1) was 1.25 and the “SPOT peptide array binding signal intensity” value (CaHse1) was 38. For the same binder, the “SPOT peptide array binding signal intensity” value (CaLsb1) was 1.5, the “SPOT peptide array binding signal intensity” value (CaLsb4) was 79 and the “SPOT peptide array binding signal intensity” value (CaMyo5) was 1.5. The “SPOT peptide array binding signal intensity” value (CaNbp2) was 271, the “SPOT peptide array binding signal intensity” value (CaRvs167) was 11.7 and the “SPOT peptide array binding signal intensity” value (CaRvs167-3) was 67.2. The “SPOT peptide array binding signal intensity” value (CaSho1) was 506, the “SPOT peptide array binding signal intensity” value (CaSla1-D1-D2) was 30 and the “SPOT peptide array binding signal intensity” value (CaSla1-D3) was 0.5. The “SPOT peptide array binding signal intensity” value (ScAbp1) was 39, the “SPOT peptide array binding signal intensity” value (ScBbc1) was 12.8 and the “SPOT peptide array binding signal intensity” value (ScBem1-D1) was 62. The “SPOT peptide array binding signal intensity” value (ScBzz1-D1) was 20, the “SPOT peptide array binding signal intensity” value (ScBzz1-D2) was 15 and the “SPOT peptide array binding signal intensity” value (ScCyk3) was 181. The “SPOT peptide array binding signal intensity” value (ScFus1) was 242, the “SPOT peptide array binding signal intensity” value (ScHof1) was 1.5 and the “SPOT peptide array binding signal intensity” value (ScHse1) was 1420. The “SPOT peptide array binding signal intensity” value (ScLsb1) was 6.25, the “SPOT peptide array binding signal intensity” value (ScLsb2) was 11 and the “SPOT peptide array binding signal intensity” value (ScLsb3) was 162. The “SPOT peptide array binding signal intensity” value (ScLsb4) was 13, the “SPOT peptide array binding signal intensity” value (ScMyo3) was 4 and the “SPOT peptide array binding signal intensity” value (ScMyo5) was 6. The “SPOT peptide array binding signal intensity” value (ScNbp2) was 256, the “SPOT peptide array binding signal intensity” value (ScPex13) was 7.5 and the “SPOT peptide array binding signal intensity” value (ScRvs167) was 33. The “SPOT peptide array binding signal intensity” value (ScSho1) was 681, the “SPOT peptide array binding signal intensity” value (ScSla1-D1-D2) was 362 and the “SPOT peptide array binding signal intensity” value (ScSla1-D3) was 30. For the same binder, the “SPOT peptide array binding signal intensity” value (SpAbp1-D1) was 512, the “SPOT peptide array binding signal intensity” value (SpBbc1) was 2 and the “SPOT peptide array binding signal intensity” value (SpBzz1-D1) was 122. The “SPOT peptide array binding signal intensity” value (SpBzz1-D2) was 2, the “SPOT peptide array binding signal intensity” value (SpCyk3) was 6.5 and the “SPOT peptide array binding signal intensity” value (SpHof1) was 253. The “SPOT peptide array binding signal intensity” value (SpHof1-2) was 4.5, the “SPOT peptide array binding signal intensity” value (SpHof1-3) was 664 and the “SPOT peptide array binding signal intensity” value (SpHse1) was 457. The “SPOT peptide array binding signal intensity” value (SpLsb1) was 6.5, the “SPOT peptide array binding signal intensity” value (SpLsb4) was 104 and the “SPOT peptide array binding signal intensity” value (SpMyo1) was 4. For the same binder, the “SPOT peptide array binding signal intensity” value (SpNbp2) was 836, the “SPOT peptide array binding signal intensity” value (SpPex13) was 6 and the “SPOT peptide array binding signal intensity” value (SpRvs167) was 8.5. The “SPOT peptide array binding signal intensity” value (SpSla1-D1-D2) was 1.5 and the “SPOT peptide array binding signal intensity” value (SpSla1-D3) was 2.
